Screening results as filed in PubChem BioAssay.
AmpC detergent – inhibitors of E. coli AmpC beta-lactamase with detergent | AID 485294 | AmpC hydrolysis of nitrocefin, absorbance 480 nm, 0.01% Triton | P00811 | actives 0.041% (n = 370,000) | Potency, µM (doses to about 114 µM), inactives show at the highest dose activity change, negative = inhibition, most hits filed as inhibitors;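 note: 0% = no-compound wells and -100% = no-enzyme wells; nearly all actives have a fitted effect of over 25% in size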
Target sequence (P00811 whole entry, looked up): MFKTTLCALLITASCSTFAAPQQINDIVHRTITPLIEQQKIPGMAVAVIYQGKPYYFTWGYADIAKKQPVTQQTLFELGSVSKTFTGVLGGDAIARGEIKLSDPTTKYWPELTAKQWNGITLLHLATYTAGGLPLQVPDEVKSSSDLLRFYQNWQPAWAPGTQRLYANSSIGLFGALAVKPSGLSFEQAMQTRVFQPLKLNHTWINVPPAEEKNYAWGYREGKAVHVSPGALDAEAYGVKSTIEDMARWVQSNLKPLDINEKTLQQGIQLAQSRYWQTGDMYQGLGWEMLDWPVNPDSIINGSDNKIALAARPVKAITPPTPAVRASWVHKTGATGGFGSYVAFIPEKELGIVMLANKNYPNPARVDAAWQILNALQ
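AmpC (5.3 nM in the dispensed reagent) in 20 mM phosphate pH 7.0 with 0.01% (detergent screen) or 0.0001% Triton X-100 was preincubated with compounds for 15 min at room temperature. Nitrocefin was then added from an 800 uM solution, and hydrolysis was followed at 480 nm.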
AmpC no deterg – AmpC beta-lactamase inhibition without detergent; P00811; AmpC nitrocefin hydrolysis, absorbance 480 nm, 0.0001% Triton; Potency, µM (doses to about 57.1 µM), for inactives: top-dose activity change, negative = inhibition, usual class: inhibitors; actives 0.52% (n = 330,000);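 note: plate controls were no compound for no effect and no enzyme for full effect; nearly all actives have a fitted effect of over 20% in size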
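20 mM phosphate pH 7.0 + 0.01% (detergent screen) or 0.0001% Triton X-100; 5.3 nM AmpC reagent; cpd preinc 15 min RT; nitrocefin (800 uM stock) to start; A480 q20 s × 4 min; Activity was normalised to no-enzyme and no-compound control wells.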
Sm TGR block – inhibitors of Schistosoma mansoni thioredoxin glutathione reductase. actives 3% (n = 360,000). Potency, µM (highest dose often 114 µM), inactives show top-dose activity change, negative = inhibition, actives largely listed as inhibitors. purified TGR, DTNB reduction, TNB absorbance 405 nm. Q962Y6; note: nearly all actives have a fitted effect of over 60% in size
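First, TGR (20 nM dispensed) and NADPH were mixed with compound. Second, a 15 min room-temperature incubation followed. Third, further NADPH and then DTNB were added to start the reaction. Finally, TNB absorbance was monitored kinetically.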
Active calls of the source: *; ? = inconclusive; . = no result given; [ ] = another dose, or the depositor's remark. Only some compounds are listed: those with a hit (about 3.3% of all), similar ones and a draw of the others. Calls come from the whole dose curve; as a rule, active = well fitted curve in the direction sought with a large enough effect; inconclusive = small, poorly fitted or top-dose-only effect, or another doubt; inactive = no such curve, though single readings can be large; an effect the other way counts as inactive or inconclusive. Unless noted, % is set by controls: 0 for no effect and ±100 for the full control effect; potency is the fitted concentration of half-maximal effect.

SMILES | AmpC detergent | AmpC no deterg | Sm TGR block
CS(=O)(=O)c1ccc(C(=O)OCC(=O)NC23CC4CC(CC(C4)C2)C3)cc1[N+](=O)[O-] | -10% | -10% | 2.8µM*
O=C(CNc1ccc(Br)cc1)c1ccc(O)cc1 | 3% | -34% | -8%
Cc1nc(-c2ccc(-n3nncc3-c3ccco3)cc2)cs1 | 8% | -32% | 50µM*
COc1ccc(-n2nnnc2C2CCN(S(=O)(=O)c3ccc(C)cc3)CC2)cc1 | 20% | . | 5%
NC(=S)N/N=C/c1ccc(-c2ccc([N+](=O)[O-])cc2)o1 | ? | -20%[11.4 µM] | 28µM*
Oc1c(C(c2ccccc2)N2CCOCC2)sc2nc(-c3ccco3)nn12 (configuration not stated) | 1% | . | 8%
CCCn1c(SCc2nc(-c3ccccc3C)no2)nnc1-c1ccc(Cl)cc1 | 11% | . | 0%
COc1ccc(NC(=S)Nc2ccccc2OC)c(OC)c1 | 1% | 4% | .
COc1ccc(CN2CCN(Cc3ccco3)CC2)cc1OC | -15% | -9% | -9%
COc1ccc(CCNC(=O)CS(=O)(=O)c2cn(CC(=O)N3CCOCC3)c3ccccc23)cc1OC | 6% | 5% | 25µM*
O=c1c(C/C=C/c2ccccc2)c(O)ccn1CCc1c[nH]c2ccccc12 | -6% | -7%[2.29 µM] | -24%
COc1ccc(N2CCN(C(=O)c3nn(-c4ccc(C)cc4)c(=O)n(C)c3=O)CC2)cc1 | -6% | . | -18%
C[C@@H](C(=O)NCc1ccccc1)[C@@H]1C[C@@]1(C)[C@@H](NC(=O)OCc1ccccc1)c1ccccc1 | -23% | 13% | 0%
CC(C)Oc1ccc(CNC(=O)c2ccc(CS(=O)Cc3ccccc3Cl)o2)cc1 (configuration not stated) | 4% | . | 45µM*
CCCn1cc(S(=O)(=O)c2ccc(CC)cc2)c(=O)c2ccccc21 | 2% | . | -7%
CCCCc1nc2ccccc2n1CC(=O)N(COCC)c1c(C)cccc1CC | 7% | . | 3%
Cn1c(CO)cnc1S(=O)(=O)Cc1ccc([N+](=O)[O-])cc1 | 1% | ? | 28µM*
O=C(NC1CCN(CC(=O)N(c2ccccc2)c2ccccc2)CC1)c1ccc([N+](=O)[O-])cc1 | 0% | 59% | 4%
CCC(c1nnnn1Cc1ccco1)N1CCC(C(N)=O)CC1 (configuration not stated) | -17% | -13% | 0%
Oc1ccc(O)c2c1C1c3ccccc3C2c2ccccc21 | 1% | -35% | 5µM*
Cc1ccccc1[N+](=O)[O-] | -1% | -6% | -16%
CCOc1ccc(CNC(=O)C2CCN(C(=O)c3sccc3-n3cccc3)CC2)cc1 | 17% | . | 8%
Cc1ccc(S(=O)(=O)N2CCCc3cc(NS(=O)(=O)c4ccc(C)c(C)c4)ccc32)cc1 | 2% | . | 12%
CSc1ncc(/C=C2/C(=O)NC(=O)N(C)C2=O)cn1 | -11% | -23% | 1.4µM*
O=C(Nc1ccc2nc(SCC(=O)N3CCCC3)sc2c1)c1cccc(F)c1 | 18% | . | -3%
SMILES | AmpC detergent | AmpC no deterg | Sm TGR block
COC(=O)C1(C(=O)OC)NOC2C(=O)N(N(C)c3ncc(C(F)(F)F)cc3Cl)C(=O)C21 (configuration not stated) | 5% | -26% | -16%
Cc1nnsc1S(=O)c1ccc(Cl)cc1 (configuration not stated) | ? | -11% | -3%
O=C(CCc1nc2cccnc2n1Cc1cccs1)Nc1cccc(Cl)c1 | -7% | . | -12%
Cc1ccc(C2C=C(c3ccc(Cl)cc3)Nc3nc(NS(=O)(=O)c4ccccc4)nn32)cc1 (configuration not stated) | 0% | . | 32µM*
COc1ccccc1NC(=O)c1nn(-c2ccccc2)ccc1=O | -3% | 0.14µM* | -1%
O=C(Nc1ccc(Br)cc1)c1cccc(C(=O)Nc2ccc(Br)cc2)c1 | 1% | . | -5%
Cc1ccc(SC(C)C(=O)O/N=C(\N)c2ccncc2)cc1 (configuration not stated) | 3% | 46% | 40µM*
Cc1ccc(-c2nn[nH]n2)cc1 | 4% | -11% | 8%
CC(=O)NCc1ccc2[nH]c(C)cc2c1 | ? | -13% | 40µM*
CCCCNC(=O)c1ccccc1Cl | -25% | -9% | 1%
CC(CNc1nc2ccccc2c2nc(-c3ccccc3)nn12)c1ccccc1 (configuration not stated) | -7% | . | 1%
CC(NC(=O)c1cccc(Nc2nc3ccccc3n3nnnc23)c1)c1ccccc1 (configuration not stated) | 18% | . | -3%
Cc1ncc(CO)c2c1Oc1nc(-c3ccccc3F)nc(SCC(=O)N3CCCCC3)c1C2 | 1% | . | ?
CCc1ccc(CNC(=O)CC2C(=O)NCCN2Cc2ccccc2F)nc1 (configuration not stated) | -10% | 25% | ?
CC(C)CCNC(=O)Nc1ccc2c(c1)N(Cc1ccccc1)C(=O)c1ccccc1S2 | -4% | . | 1%
Cc1ccc(C2CC(=O)N(Cc3ccc(F)cc3)c3c2c(C)nn3-c2nc(C)cc(C)n2)cc1 (configuration not stated) | 23% | . | 3%
O=C(Nc1ccc(F)cc1F)Nc1sccc1-c1nc2ccccc2s1 | 7% | 7.9µM* | -2%
CC(=O)Nc1ccc(C(=O)NC(CC(=O)O)c2ccc(Cl)cc2)cc1 (configuration not stated) | -5% | -12% | -3%
CCOC(=O)c1ccc(NC(=O)c2c(NCc3cccc(OC)c3OC)sc3c2CCC3)cc1 | 5% | . | 4%
COc1cc(C2C(C#N)=C(N)N(c3ccc(F)cc3)C3=C2S(=O)(=O)CC3)ccc1O (configuration not stated) | 11% | -35% | 45µM*
CCC1=C(c2ccc(C)cc2)S(=O)(=O)N=C1N1CCC(C(=O)N2CCCCC2)CC1 | 1% | . | -2%
CCN(CC)CCNc1oc(-c2ccccc2)nc1S(=O)(=O)c1ccccc1 | . | 8% | .
COC(=O)c1ccc(NC(=O)c2cccc(C)c2)cc1 | 5% | -13% | 89µM*
O=C(NCCc1ccc(F)cc1)C(=O)NCC(c1cccs1)S(=O)(=O)c1ccc(F)cc1 (configuration not stated) | 1% | . | -5%
C=CCNC(=S)Nc1ccc(C)cc1[N+](=O)[O-] | 1% | 0%[2.29 µM] | 40µM*
O=C(/C=C/c1ccco1)Nc1ccc(C(=O)N2CCOCC2)cc1 | -2% | -17% | 13µM*
CN1C(=O)/C(=C/C=C/c2ccco2)C(=O)NC1=S | 3% | -26% | ?
CCN(CC)S(=O)(=O)c1ccc(C(=O)NCCSc2c(-c3ccc(C)cc3)[nH]c3ccccc23)cc1 | 1% | . | 8%
COc1cc(C(=O)NC2(C(F)(F)F)C(=O)NC(C)=C2C#N)cc(OC)c1OC (configuration not stated) | -3% | . | 11%
CCOC(=O)/C(=N/Nc1ccc(C)cc1)S(=O)(=O)c1ccc(Cl)cc1 | -2% | -8% | -23%
